Screening results deposited in PubChem BioAssay by several laboratories.
ABHD5 PLIN5 PPI: inhibitors of human ABHD5-perilipin-5 interaction | Split G. princeps luciferase complementation, luminescence, 4 h | inhibition, % at 4 µM | 360,000 tested, 0.78% active | AID 602281;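 active = inhibition above the mean inhibition across every tested compound plus 3 SD, cut at about 22% in these data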
Target sequence (Q00G26 whole entry, looked up): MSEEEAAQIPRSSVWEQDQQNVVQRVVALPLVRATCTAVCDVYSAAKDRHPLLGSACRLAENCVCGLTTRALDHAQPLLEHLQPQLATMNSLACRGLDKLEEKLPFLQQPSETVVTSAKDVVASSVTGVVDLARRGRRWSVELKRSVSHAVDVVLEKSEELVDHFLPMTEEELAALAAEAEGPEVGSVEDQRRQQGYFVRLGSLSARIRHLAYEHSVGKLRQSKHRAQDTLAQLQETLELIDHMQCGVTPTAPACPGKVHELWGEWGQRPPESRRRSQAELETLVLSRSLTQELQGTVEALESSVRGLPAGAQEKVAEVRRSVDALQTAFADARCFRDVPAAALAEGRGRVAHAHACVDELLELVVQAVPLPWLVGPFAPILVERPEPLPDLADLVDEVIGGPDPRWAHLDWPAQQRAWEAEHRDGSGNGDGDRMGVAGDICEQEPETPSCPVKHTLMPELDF
Target sequence (Q8WTS1 whole entry, looked up): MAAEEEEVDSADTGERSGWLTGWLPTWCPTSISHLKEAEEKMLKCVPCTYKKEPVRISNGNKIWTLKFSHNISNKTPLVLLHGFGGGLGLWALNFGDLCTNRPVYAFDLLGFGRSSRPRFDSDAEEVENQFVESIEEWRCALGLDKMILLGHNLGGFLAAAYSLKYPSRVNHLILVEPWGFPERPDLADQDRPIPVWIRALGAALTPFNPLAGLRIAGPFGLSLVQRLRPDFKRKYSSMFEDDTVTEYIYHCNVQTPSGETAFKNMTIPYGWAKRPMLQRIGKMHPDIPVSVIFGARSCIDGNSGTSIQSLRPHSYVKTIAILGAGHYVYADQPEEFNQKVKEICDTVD
CF NFkB inh: inhibitors of cystic fibrosis induced NF-kB; KKLEB NF-kB-GFP reporter, PAF-induced, GFP fluorescence overnight; inhibition, % at 5 µM; 360,000 tested, 0.86% active;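 active = at least 50% inhibition at 5 µM, scaled per plate between neutral and stimulator controls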;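 also: PAF is a Pseudomonas aeruginosa culture filtrate used as stimulus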
Peg3 prom inh-1: Peg3 promoter activity inhibition; 360,000 tested, 1.7% active; AID 588405; inhibition, % at 20 µM; HeLa PEG-Prom luciferase reporter, luminescence, overnight;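 active = inhibition of at least 50% at 20 µM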
KKLEB cytotox: counter-screen for CF NF-kB inhibitors: cytotoxicity; AID 602141; 360,000 tested, 0.36% active; activity change (cytotoxicity), % at 5 µM; KKLEB CF airway cells viability, ATPlite luminescence, overnight; hits give low values; cells stimulated with P. aeruginosa culture filtrate;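 active = corrected activity change at or below -50% at 5 µM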
TRPM1 prom inh: reduces MITF-dependent TRPM1 promoter luciferase signal; SK-MEL-5 TRPM1 promoter luciferase, 24 h; inhibition, % at 12.5 µM; 330,000 tested, 0.83% active;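 active = mean inhibition across replicates of 60% or more, whatever share of single replicates reaches that level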
HIF-2a block: blocks HIF-2a reporter activity; 786-0 RCC cells HIF-2a reporter, luciferase luminescence, overnight; inhibition, % at 18.8 µM; 360,000 tested, 0.72% active;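 active = inhibition of the luminescence signal of 40% or more relative to plate controls, in a single-dose primary screen at 18.75 µM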
Peg3 prom inh-2: Peg3 promoter inhibition confirmation | shares compounds with Peg3 prom inh-1 | HeLa PEG-Prom luciferase reporter, luminescence, overnight | inhibition, % at 20 µM | 1,300 tested, 84% active | AID 602417;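 active = at 20 µM dose, 40% or more inhibition averaged across four replicates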
Numbers stand for hits; i = inactive; ? = inconclusive; nt = not tested or not shown. Only some compounds are listed: those with a hit (about 3% of all), similar ones and a draw of the others.

SMILES	ABHD5 PLIN5 PPI	CF NFkB inh	Peg3 prom inh-1	KKLEB cytotox	TRPM1 prom inh	HIF-2a block	others
Cc1c(C)n(C)c2ccc(C(=O)NCCN3CCOCC3)cc12	i	i	i	i	i	i
O=c1c2ccccc2nc2c3ccccc3cnn12	i	i	i	i	i	i
CCOC(=O)c1c(NC(=O)CSc2nnnn2-c2ccccc2OCC)sc2c1CC(C)(C)NC2(C)C	i	i	79	i	i	i	Peg3 prom inh-2=86
Cc1cc(Br)ccc1NC(=O)CN1C(=O)C2C3CC(c4ccccc4)C(C3)C2C1=O (stereo unspecified)	i	i	56	i	i	i	Peg3 prom inh-2=63
O=C(CSC1=NS(=O)(=O)c2cc(F)ccc2N1)Nc1ccccc1	i	i	i	i	i	i
O=C1NC(Cc2ccc(O)cc2)c2nc3ccc(F)cc3c(=O)n2-c2cc3ccccc3cc21 (stereo unspecified)	i	i	54.1	i	nt	i	Peg3 prom inh-2=60.0
FC(F)(F)c1cccc(Oc2nc(-c3ccccc3)nnc2C(F)(F)F)c1	i	i	i	i	i	i
CCN(CC(=O)Nc1ccccc1C(F)(F)F)C(=O)C1CCC1	i	i	i	i	i	i
CCCCCCCn1c(=N)n(CC(=O)c2ccco2)c2ccccc21	i	i	87.2	i	i	i	Peg3 prom inh-2=63.7
CC(=O)c1ccccc1NC(=O)c1ccc(N2CCCC2=O)cc1	i	i	i	i	i	i
O=C(Nc1ccc(Cl)cc1)Nc1cccc(C(=O)O)c1	i	i	52.7	i	80.5	65.7	Peg3 prom inh-2=i
Cc1nn(-c2ccccc2)c2c1C(c1ccc([N+](=O)[O-])cc1)N1C(=N2)C(=O)Nc2ccccc21 (stereo unspecified)	i	i	53	i	i	i	Peg3 prom inh-2=50
Cc1oc2c(CN3CCCCC3)c(O)ccc2c(=O)c1-c1ccc(Cl)cc1	i	i	i	i	i	i
COc1ccccc1CN(C)C(=O)c1cc(-c2cccs2)nc2ccccc12	i	i	69	i	i	i	Peg3 prom inh-2=81
COc1ccc(C)cc1S(=O)(=O)NCC(c1ccco1)N1CCc2ccccc2C1 (stereo unspecified)	i	i	i	i	i	i
CCOC(=O)Cc1cc(-c2ccccc2)nc2ccc3ccccc3c12	i	i	i	i	i	i
COc1ccc(C(=O)c2sc(Nc3cccc(OC)c3)c(C(=O)Nc3cccc(C)c3C)c2N)cc1	i	i	97	i	i	i	Peg3 prom inh-2=i
O=C(CSc1nnc(NC2CCCCC2)s1)Nc1ccc2c(c1)C(=O)c1ccccc1C2=O	i	i	i	i	i	i
Cc1ccccc1OCC(=O)Nc1cccc(C(=O)O)c1	i	i	84.4	i	91.9	91.6	Peg3 prom inh-2=84.8
Cc1cc(C)c(NS(=O)(=O)c2ccccc2)c(C)c1	i	i	i	i	i	i
COC1C(CO)OC(n2c3c(Cl)cccc3c3c4c(c5c6cccc(Cl)c6[nH]c5c32)C(=O)NC4=O)C(O)C1O (stereo unspecified)	i	i	i	i	85.8	i
COc1ccc(NC(=O)N(C)C[C@@H]2OCc3cnnn3CCCC(=O)N([C@@H](C)CO)C[C@H]2C)cc1	i	i	i	i	nt	i
CN(C)c1nc(N)c2ncc(=S)[nH]c2n1	i	i	i	i	i	i
CCC(CC)c1nnc(NC(=O)CCc2ccccc2OC)s1	i	i	i	i	i	i
O=C(O)c1ccc(Nc2nc3ccccc3nc2NS(=O)(=O)c2cccs2)cc1	i	i	i	i	i	i
SMILES	ABHD5 PLIN5 PPI	CF NFkB inh	Peg3 prom inh-1	KKLEB cytotox	TRPM1 prom inh	HIF-2a block	others
CN1Cc2c(N3CCOCC3)nc3sc(C(=O)c4ccc(Br)cc4)c(N)c3c2CC1(C)C	i	i	80.0	i	nt	i	Peg3 prom inh-2=96.8
CC1=NN(c2nc(-c3ccc(C)cc3)cs2)C(=O)C1N=Nc1ccc(C(N)=O)cc1 (stereo unspecified)	i	76	102	-66	102	i	Peg3 prom inh-2=i
Cc1cc(C)c(S(=O)(=O)N2CCCC(C(=O)NCc3ccccn3)C2)c(C)c1 (stereo unspecified)	i	i	i	i	i	i
CC(C)C[C@H](NC(=O)c1nc[nH]c1C(=O)NCCCCCNC(=O)OC(C)(C)C)C(=O)OCc1ccccc1	i	i	i	i	i	i
COc1ccc(/C=C2\SC(=S)N(CCCC(=O)Nc3cccc(C(=O)O)c3)C2=O)cc1OC	i	i	i	i	i	i
CCC(=O)NC(c1ccc(C)cc1)c1ccc2cccnc2c1O (stereo unspecified)	i	i	60	i	?	i	Peg3 prom inh-2=68
CN(C)CCN(Cc1ccco1)C(=O)c1cc2c(Cl)nc3ccccc3c2s1	i	i	i	i	i	i
O=C(Sc1cccc2cccnc12)c1ccccc1Br	i	i	59.3	i	84.9	i	Peg3 prom inh-2=46.7
CCOC(=O)c1c(NC(C)=O)sc2c(OC)c(Br)ccc12	i	i	i	i	i	i
N#CCC(=O)Nc1ccc(C(=O)OCC(=O)C23CC4CC(CC(C4)C2)C3)cc1	i	i	i	i	i	i
CN(C)c1ccc(/C=C/c2ccc3ccccc3n2)cc1	i	i	88.5	-79.7	72.2	76.1	Peg3 prom inh-2=67.9
COC(=O)C1CCN(CC(=O)Nc2ccc(C(=O)Nc3ccccc3OC)cc2)CC1	i	i	i	i	i	i
CC(=O)c1cccc(NC(=O)c2c(-c3c(F)cccc3Cl)noc2C)c1	i	i	i	i	i	i
Cc1ccc(S(=O)(=O)N2C[C@]3(O)C[C@@H]4C(=O)N(c5ccccc5)C(=O)[C@@H]4C[C@]3(OC(=O)NC3CCCC3)C2)cc1	i	i	i	i	nt	i
CCOc1ccc(NC(=O)Nc2cccc(C(=O)O)c2)cc1	i	i	84.6	i	93.6	87.7	Peg3 prom inh-2=74.8
COc1ccc(-c2cc(C(=O)N(C)Cc3cccc(OC)c3OC)c3ccccc3n2)cc1OC	i	i	55	i	i	i	Peg3 prom inh-2=56
Cc1[nH]c(=O)c(C#N)c(C)c1CCC(=O)Nc1cc(S(C)(=O)=O)ccc1Cl	i	i	i	i	i	i
COc1cccc(CN2c3ccc(Br)cc3C(=O)CS2(=O)=O)c1	i	i	i	i	i	i
CC(/C=N/NC(=O)Cn1cnc2c1c(=O)n(C)c(=O)n2C)=C\c1ccco1	i	i	i	i	i	i
O=C(CCl)N1CCN(S(=O)(=O)c2ccc3ccccc3c2)CC1	i	i	109.8	i	i	i
COc1cc(C=NO)nc(-c2ccccn2)c1	i	i	52	i	79	i	Peg3 prom inh-2=65
CN(C)CC1CCC/C(=C/c2ccc(Cl)cc2)C1=O (stereo unspecified)	i	i	96	i	81	i	Peg3 prom inh-2=98
